Screening data from PubChem BioAssay.
Most compounds without a hit are left out; they make up all but 21% or so of the library.
Sm TGR inh: qHTS Assay for the Inhibitors of Schistosoma Mansoni Peroxiredoxins | purified TGR, DTNB reduction, TNB absorbance 405 nm | Potency, µM (top dose mostly 114 µM), hits mostly inhibitors | AID 485364, 2010 | 360,000 compounds, 3% hits; further: nearly all actives have a fitted effect of over 60% in size
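First, TGR (20 nM dispensed) and NADPH were mixed with compound. Second, a 15 min room-temperature incubation followed. Third, further NADPH and then DTNB were added to start the reaction. Finally, TNB absorbance was monitored kinetically.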
Pf growth 96h: Primary qHTS for delayed death inhibitors of the malarial parasite plastid, 96 hour incubation; 320,000 compounds, 6.9% hits; P. falciparum luciferase reporter growth, 96 h; Potency, µM (series often up to 28.7 µM), actives largely listed as inhibitors
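P. falciparum expressing integrated firefly luciferase grown in erythrocytes (2% hematocrit, 0.05% parasitemia final) with compounds for 96 hours at 37 C, 5% CO2. Growth inhibition read as loss of luminescence after adding luciferase detection reagent.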
NS1 inh: qHTS Assay for Inhibitors of Influenza NS1 Protein Function | Potency, µM (series often up to 46.1 µM) | 270,000 compounds, 0.4% hits | AID 2326, 2010; calls by dose curve; further: actives are rising curves; nearly all actives have a fitted effect of over 50% in size
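Read-out: OD600 growth recovery of NS1-expressing budding yeast. Cells grown overnight at 30C in -URA glucose medium, washed, resuspended and diluted 1:100 in 2% galactose assay medium, pH 6.0. Same strain lacking NS1 served as positive control.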
CHX counter: Cycloheximide Counterscreen for Small Molecule Inhibitors of Shiga Toxin. cell reporter, cycloheximide protein synthesis inhibition counterscreen. max response, %. 300,000 compounds, 12% hits. AID 2314, 2010; in the data active means max response mostly above about 13%, no sharp cut-off; inactive means mostly below about 14%; further: read at 38.3 µM for the half of the compounds with a filed dose
Pf growth 48h: Primary qHTS for delayed death inhibitors of the malarial parasite plastid, 48 hour incubation; P. falciparum luciferase growth in erythrocytes, 48 h; 310,000 compounds, 5.9% hits; Potency, µM (series often up to 28.7 µM), usual class: inhibitors
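Luciferase-expressing parasites in RBCs, 2% Hct / 0.1% parasitemia final; RPMI 1640 + 0.5% Albumax; 37 C, 5% CO2, one generation; luminescence read-out, lower signal = inhibition.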
Shiga toxin inh: A qHTS for Small Molecule Inhibitors of Shiga Toxin; inhibition, % at 38.7 µM; Vero cells, Shiga toxin protein synthesis inhibition reporter; 290,000 compounds, 9.2% hits; in the data active means inhibition mostly above about 28%, no sharp cut-off; inactive means mostly below about 43%
Hits are given with their value; 0 = inactive; ? = inconclusive; - = not tested or not shown; [ ] = dose if it differs, or a comment. Unless noted, the call rests on the fitted dose curve; in most records, active means well fitted curve in the direction sought with a large enough effect; inconclusive means small, poorly fitted or top-dose-only effect, or another doubt; inactive means no such curve, though single readings can be large; an effect the other way counts as inactive or inconclusive.

SMILES	Sm TGR inh	Pf growth 96h	NS1 inh	CHX counter	Pf growth 48h	Shiga toxin inh
Cc1ccc(/C=C/C(=O)Nc2cc(=O)n(C)c(=O)n2C)o1	7.9µM	0	0	0	0	0
COc1ccccc1OCCCn1cc(C#N)c2ccccc21	0	-	0	27	0	34
CCN(CC)P(=O)(Nc1ccc([N+](=O)[O-])cc1)c1c(C)nn(CCC#N)c1NC(=O)c1ccc(Cl)cc1Cl (stereo not given)	0	7.4µM	0	0	7.4µM	0
NC(=O)CSc1oc(-c2ccco2)nc1S(=O)(=O)c1ccc(Cl)cc1	20µM	0	0	0	0	0
CN1C(CC(=O)c2ccccc2)CCCC1CC(O)c1ccccc1 (stereo not given)	0	-	0	0	?	0
COc1ccc2c(c1)c1c(c(=O)n(-c3ccccc3C)c(=O)n1C)n2C	0	-	-	-	-	-
Cc1ccc(N2CC(C(=O)Nc3ccc(S(=O)(=O)NCC4CCCO4)cc3)CC2=O)cc1C (stereo not given)	0	0	0	0	0	0
Cc1oc(-c2ccccc2F)nc1CS(=O)CC(=O)NC(C)C (stereo not given)	14.1µM	-	-	-	-	-
NC(=O)CS(=O)(=O)c1ccc(Cl)cc1	0	0	0	0	0	0
CCCCn1c(C)cc2c(c1=O)C1O[C@](c3ccc(OC)cc3)(Cc3cc(OC)c(OC)cc31)O2	?	1.5µM	0	15	?	0
O=C(Nc1cc(F)cc(F)c1)c1ccc(NCCCN2CCCCCC2)c([N+](=O)[O-])c1	0	?	-	0	?	0
Cc1cccc(C)c1Nc1nnc(SCC(=O)NCc2ccco2)s1	0	0.83µM	0	0	?	0
CSc1oc(-c2ccco2)nc1S(=O)(=O)c1ccc(Br)cc1	50.1µM	?	0	0	?	0
COC(=O)C1=C(c2ccc(OC(F)(F)F)cc2)C[C@@H]2CC[C@H]1N2C(=O)NCc1cccc2ccccc12	0	1.9µM	-	-	1.7µM	-
O=c1nc(-c2ccccc2)c2cc(Cl)ccc2[nH]1	0	-	0	0	0	0
COc1ccc(OCc2nc3c4c(-c5ccc(OC)cc5)c(-c5ccc(OC)cc5)oc4ncn3n2)cc1	0	-	-	-	-	-
O=C(CSc1nc2c(c(=O)n1-c1ccc(Cl)cc1)SCC2)NCc1ccco1	?	?	0	0	?	0
C=CCSc1nsc(NC(=O)Nc2ccc(F)cc2)n1	0	0	0	43.2	?	101.3
CC(=O)OCC(=O)Nc1ccc([N+](=O)[O-])cc1Cl	0	0	-	0	0	0
Cc1cc(C)n2nc(C(=O)NCCc3ccccc3)nc2n1	0	0	0	68.3	-	92.4
O=C(Nc1c2c(nn1-c1ccc(F)cc1)CS(=O)(=O)C2)c1ccc(S(=O)(=O)N2CCOCC2)cc1	0	0	-	0	0	0
CCCN1CCN(C(=O)CN2C(=O)CC(C)(C)S(=O)(=O)c3ccccc32)CC1	?	15µM	0	0	0	0
CNC[C@H](O)c1ccc(OC(=O)C(C)(C)C)c(OC(=O)C(C)(C)C)c1	-	3.2µM	-	-	?	-
O=C(CSc1nc(C(F)(F)F)cc(=O)[nH]1)NCc1ccc2c(c1)OCO2	0	0	-	-	?	-
Cc1ccc(-c2[nH]ncc2/C=N/n2c(C)nc3ccccc3c2=O)cc1	0	0	0	0	0	0
SMILES	Sm TGR inh	Pf growth 96h	NS1 inh	CHX counter	Pf growth 48h	Shiga toxin inh
CCOC(=O)c1[nH]c2ccccc2c1NC(=O)C(C)(C)C	0	?	0	0	-	0
O=C(Nc1sc2c(c1C(=O)NCc1ccco1)CCCC2)c1cc(=O)c2cc(Cl)ccc2o1	0	-	-	-	-	-
CCOc1ccc(CCNC(=O)CCS(=O)(=O)c2ccc(OC)cc2)cc1OCC	?	?	-	0	0	0
COc1ccc(-c2cc3ccccc3[nH]2)cc1	0	0	0	42	0	100
CC(C)C(=O)N1CCN(c2ccc(NC(=O)c3ccc([N+](=O)[O-])o3)cc2)CC1	?	0	0	40	4.7µM	0
Cn1c(SCC(=O)N=Nc2c(O)[nH]c3ccccc23)nc2ccccc21	0	0	0	0	0	0
O=C(COC(=O)CCSc1ccccc1Cl)NCc1ccco1	40µM	0	0	0	0[5.75 µM]	0
COc1cc(CCC(=O)OCC(=O)Nc2sccc2C(N)=O)cc(OC)c1OC	0	0	-	-	0	-
CCOc1ccc(-n2c(SCC(=O)N3CCCCC3)nc3c([nH]c4ccccc43)c2=O)cc1	0	-	-	-	-	-
O=C1/C(=C/c2ccccn2)SC(=S)N1NS(=O)(=O)c1ccccc1	45µM	0	-	0	0	0
CCN(CC)S(=O)(=O)c1cccc(C(=O)OCc2cc(=O)n3nc(C)sc3n2)c1	0	5.2µM	0	0	0	0
CCSc1nc2c(c(=O)n1-c1ccc(F)cc1)SCC2	0	2.9µM	0	0	?	0
Nc1nc(-c2ccc3ccccc3c2)cc(-c2cc(-c3ccc4ccccc4c3)nc(N)n2)n1	-	-	0	-	-	-
Cc1nn2c(=O)cc(COC(=O)c3cccc(NC(=O)c4ccc(C(C)(C)C)cc4)c3)nc2s1	0	-	-	-	-	-
Cc1cc(C)cc(NC(=O)c2ccc([N+](=O)[O-])o2)c1	35µM	?	-	34	13µM	35
COC(=O)NCC(c1cccnc1)N1CCN(c2ccc(F)cc2)CC1 (stereo not given)	0	-	-	-	-	-
Cc1cc(Br)c(OCc2ccc(C(=O)N/N=C/c3ccc[nH]3)cc2)c(Br)c1	?	10µM	-	-	2.6µM	-
Cc1c2ccccc2nc2c(F)c(NC(C)C)c(F)c(F)c12	0	0	0	44.8	0	55.4
COc1cc(/C=C/c2nc3ccccc3c(=O)[nH]2)ccc1OC(F)F	0	0	0	29	-	0
O=C(CCCSc1nc2ccccc2[nH]1)NCc1ccccc1F	0	0	-	0	0	0
Clc1ccc2[nH]c(-c3ccccc3)cc2c1	0	0	0	46	0	70
Cc1cc(C)nc(SCCn2c(N3CCOCC3)nc3c2c(=O)[nH]c(=O)n3C)n1	0	?	-	0	0	0
N#CC(C#N)=C1C=CC=CN1/C(=C\c1ccccc1)C(=O)c1cccs1	0.282µM	?	?	23.9	0	0
Cc1cccc(OCCCc2c(C)n[nH]c2C)c1	0[11.4 µM]	0	0	0	-	0
COc1ccc(-c2csc(N=C(N)N)n2)cc1	0	?	0	25	?	68
SMILES	Sm TGR inh	Pf growth 96h	NS1 inh	CHX counter	Pf growth 48h	Shiga toxin inh
COc1ccccc1-c1c(NC(=O)c2ccco2)n(C)c2ccccc2c1=O	0	0	0	18	0	36
Cc1ccc(S(=O)(=O)c2nc(-c3ccco3)oc2SCC(N)=O)cc1	39.8µM	?	0	0	0	0
Cc1cc(N2CCOCC2)nc2ccc(NC(=O)CCC(=O)N3CCN(c4ccccc4F)CC3)cc12	0	0	0	22.0	0	0
CC(c1ccccc1)c1nnc(NC(=O)Nc2ccccc2F)s1 (stereo not given)	0	0	0	44.9	0	72.5
CCCCOCCCn1c(N)c(C(=O)OCCOC)c2nc3ccccc3nc21	0	10.4µM	0	0	?	0
CCn1ccc(C(=O)Nc2sc3c(c2C(=O)OC)CCC3)n1	?	11.7µM	0	0	?	0
